Mito fusion yeast = qHTS Assay for Small Molecule Inhibitors of Mitochondrial Division or Activators of Mitochondrial Fusion; AID 485298, 2010; Potency, µM (highest dose often 46.1 µM), for inactives: top-dose growth rescue (activation), actives largely listed as activators; S. cerevisiae fusion-defective mutant growth rescue, CellTiterGlo 48 h; 320,000 compounds, 0.23% hits; note: % of control where 0% means no effect; nearly all actives have a fitted effect of over 45% in size
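Luminescent cell viability in 1536-well qHTS format served as the measure of rescued growth in ts fusion-mutant S. cerevisiae cultured on non-fermentable YPEG for 48 hours at 37C.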
aSyn yeast inh = qHTS of alpha-syn Inhibitors; 370,000 compounds, 0.14% hits; Potency, µM (doses to about 46.1 µM), without a hit: top-dose growth rescue (activation), most hits filed as activators; Yeast expressing alpha-synuclein, growth rescue, BacTiter-Glo, 24 h; note: % of control where 0% means no effect; nearly all actives have a fitted effect of over 65% in size
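Screening used galactose-induced yeast with toxic alpha-synuclein levels, exposed to compound for 24 hr at 30 deg C. Cell growth, read with BacTiter-Glo luminescence, gave the measured signal.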
Abeta yeast res = qHTS for compounds that reverse cellular toxicity of Amyloid beta (A-beta) peptide in yeast: Primary Screen. yeast expressing A-beta42, growth rescue, OD600, 48 h; response scale: 0% DMSO, 100% iron-clioquinol control. Potency, µM (doses to about 46.1 µM), hits mostly activators. 410,000 compounds, 0.063% hits. AID 1347071, 2019; note: nearly all actives have a fitted effect of over 55% in size
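Yeast growth medium received pinned compounds, then yeast cells expressing toxic A-beta were added; plates incubated at 30 C for 48 hr. Growth read as absorbance at 600 nm, normalized to DMSO and equimolar FeCl3 plus clioquinol controls.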
TDP-43 yeast inh = qHTS of TDP-43 Inhibitors; TDP-43 expressing yeast growth rescue, BacTiter-Glo, 24 h; Potency, µM (highest dose often 46.1 µM), for inactives: at the top dose growth rescue (activation), most hits filed as activators; 410,000 compounds, 1.8% hits; AID 652104, 2013; note: % of control where 0% means no effect; nearly all actives have a fitted effect of over 50% in size
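Yeast expressing TDP-43 (pregrown in raffinose, seeded at OD600=0.02 in galactose medium) exposed to compounds 24 hr at 30 deg C. Growth read by BacTiter-Glo luminescence; rescue of toxicity appears as increased signal.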
FUS yeast rescue = qHTS for Suppressors of FUS Proteinopathy: Primary screen using FUS-linked yeast assay. S. cerevisiae FUS-expressing, growth rescue, OD600, 24 h. Potency, µM (highest dose often 76.6 µM), most hits filed as activators. 390,000 compounds, 0.24% hits. AID 1347120, 2019;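 note: plate controls were DMSO vehicle for no effect and reference control for full effect; nearly all actives have a fitted effect of over 55% in size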
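Toxicity suppression screen in FUS-yeast. Cells induced with 2% galactose, starting OD 0.005, treated 24hr at 30C with compounds at multiple final concentrations; growth by OD600.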
Starred values were filed as active, the others as inactive; i = inactive; ? = inconclusive; . = not tested or not shown; [ ] = remark or other dose. The list is not random: actives were taken first. Their share in the collection is about 2.2%. Calls come from the whole dose curve; as a rule, active = well fitted curve in the direction sought with a large enough effect; inconclusive = small, poorly fitted or top-dose-only effect, or another doubt; inactive = no such curve, though single readings can be large; an effect the other way counts as inactive or inconclusive. Potency is the fitted concentration of half-maximal effect.

SMILES	Mito fusion yeast	aSyn yeast inh	Abeta yeast res	TDP-43 yeast inh	FUS yeast rescue
Cc1ccc(O)c(Sc2cc(C)ccc2O)c1	28%	?	?	22µM*	i
Brc1cccc[n+]1CCCC[n+]1ccccc1Br	.	1%	.	.	.
CC(C)CC1Nc2ncnc(N3CCCCC3)c2N(Cc2ccc(Br)cc2)C1=O (stereo not drawn)	22µM*	14%	?	?	i
Cc1cc(Cl)ccc1OCCCC(=O)N1CCN(S(=O)(=O)c2ccccc2)CC1	?	18%	i	14µM*	i
CC(C)(C)c1cc(Cl)c(O)c(NC(=S)NC(=O)c2cccnc2)c1	7%	11%	?	8.9µM*	i
N#Cc1ccc(NCCCN2CCC(C(O)(c3ccccc3)c3ccccc3)CC2)cc1	.	.	.	.	i
COc1ccc(CNC2CCC23CCCCC3)cc1OC (stereo not drawn)	.	.	.	.	i
Cc1ccc(-c2nc3sc(CCNC(=O)c4ccc(Br)o4)c(C)n3n2)cc1	.	.	i	18µM*	?
Cc1sc2ncnc(Sc3ccccc3C(=O)Nc3ccc(Br)cc3)c2c1C	?	6%	i	-18%	.
COc1ccccc1C(=O)Nc1ccc(Br)cc1C	17%	4%	i	18µM*	i
CCOC(=O)c1cc2c(=O)n3ccccc3nc2n(Cc2ccco2)c1=NC(=O)c1cccc(F)c1	.	.	i	11%	?
Cc1ccccc1NC(=O)CSc1nnc(-c2ccco2)c(-c2ccco2)n1	1%	-1%	i	7%	i
CCOc1ccccc1NC(=O)CSc1nccn1-c1ccc(Cl)cc1	.	.	i	?	i
CCOC(=O)CNc1cccc(C(F)(F)F)c1	4%	1%	i	-4%[0.397 µM]	i
Oc1cccc(/C=C/c2ccc3cccc(O)c3n2)c1	25%	?	?	13µM*	i
COc1ccccc1NC(=O)C1=C(C)Nc2ncnn2C1c1cccn1C (stereo not drawn)	.	-3%	i	10%	i
Cn1cccc1C(=O)N1CCN(S(=O)(=O)c2ccccc2F)CC1	.	.	.	.	i
Oc1ccc(N2CCN(c3ncnc4sc(-c5ccccc5)cc34)CC2)cc1	1%	?	i	11µM*	?
Cc1cccc(NC(=O)c2ccc(N3CCCCC3)c([N+](=O)[O-])c2)n1	-22%	-13%	i	3.5µM*	.
Cc1nc(SCC(=O)NCc2ccc3c(c2)OCO3)c(C#N)c2c1CCCC2	25%	18µM*	i	?	i
CNC(=O)C1CCC(Cn2c(=O)c3sccc3n(CC(=O)Nc3ccc(C)c(F)c3)c2=O)CC1 (stereo not drawn)	.	.	i	18%	i
COc1ccc(C(=O)O/N=C(\N)c2cccc(C)c2)cc1OC	?	-52%	i	22µM*	i
COc1ccc(NC(=O)c2csc3c2CCCC3)cc1	16%	0%	i	-8%	i
Cc1nc([N+](=O)[O-])c(Br)n1CC(=O)c1ccc(Br)cc1	-3%	7%	i	11µM*	i
O=C(Nc1ccc(F)c(Cl)c1)C1CCCC1	.	-20%	i	-23%	i
CC(C)(C)N(Cc1ccccc1)C(=O)CSc1ncn[nH]1	32µM*	-4%	i	-23%	i
Clc1cccc(CNc2ccn3nc(-c4ccco4)cc3n2)c1	.	?	i	16µM*	i
CCc1ccc(OCC(=O)NNC(=S)NC(=O)C2CCCCC2)c(Br)c1	-3%	7.1µM*	7.9µM*	18µM*	i
CC(C)C(Cl)=NOC(=O)Nc1ccc(F)cc1	.	-9%	i	13µM*	.
COc1ccccc1-c1cc(C(F)(F)F)nc(N2CCOCC2)n1	2%	-27%	i	22µM*	i
